Experimental data published in PubChem BioAssay (NCI).
About 83,000 compounds went through this panel and 20% of them were active in at least one assay; those are over-represented in the sample as a whole.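 Assay: single dose, 48 h. Readout: percent growth (0 = no net growth; negative = cell death). Active: <10.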 Unmarked numbers belong to inactive results. Active and inactive are the calls of the source.

test system: SR leukemia; test: NCI-60 one-dose screen, 48 h (100 = growth as untreated, 0 = no growth, -100 = all killed); conditions: 10 µM unless noted

Row | SMILES | growth
1 | N#Cc1c(N)nc(NCCO)nc1-c1ccc(F)cc1 | 99.3%
2 | CC/C=C\C[C@H](O)C/C=C1/C(=O)C=C[C@@H]1C/C=C\CCCCO | -5.23% (active)
3 | FC(F)(F)c1cc(Nc2ccc3cc(OCCCN4CCOCC4)ccc3n2)ccc1Cl | -12.3% (active)
4 | N#C/C(=C\c1ccc(Br)cc1)n1nnc2cc(F)c(F)cc21 | 6.06% (active)
5 | CNC(=O)NCC1OC(n2cnc3c(NC(=O)Nc4ccccc4)ncnc32)C(O[Si](C)(C)C(C)(C)C)C1CC(=O)N(C)OC (configuration not stated) | -56% (active)
6 | CN(C)CC1C(=O)O[C@H]2[C@H]1CC/C(COC(=O)c1cc3ccccc3[nH]1)=C\CC[C@@]1(C)O[C@@H]21 (some centres not stated) | -13.6% (active)
7 | S=C(Cc1ccc2c(c1)CCCC2)N1CCOCC1 | 94.7%
8 | Cc1cc(Cl)nc(NCc2cc(Nc3ccnc4cc(Cl)ccc34)ccc2F)n1 | -7.84% (active)
9 | COC(=O)[C@]12CC[C@@H](C)[C@H](C)[C@@H]1C1=CC[C@@H]3[C@@]4(C)C(C=O)=C[C@@](C)(CO)[C@@H]4[C@H](O)C[C@@]3(C)[C@]1(C)CC2 | -20.4% (active)
10 | CCN1CCN(c2cc(C)nc(NCc3cc(Nc4ccnc5cc(Cl)ccc45)ccc3F)n2)CC1 | -18.4% (active)
11 | C=CCOC1=CC(=O)c2ccccc2C1=O | 9.62% (active)
12 | COc1ccc(-c2nc(SC(C)C)nc(NNC(N)=S)c2C#N)cc1 | 24.4%
13 | Cc1cc(C)c2c(-c3nnc(N)s3)cc(=O)oc2c1 | 105%
14 | Oc1c(CN2CCCC2)cc(COCc2ccc(Br)cc2)c2cccnc12 | 3.12% (active)
15 | O=[N+]([O-])c1ccc(-c2cc(-c3ccc(Nc4nc(Nc5ccc(Cl)cc5)nc(Nc5ccc(Cl)cc5)n4)cc3)no2)cc1 | 14.5%
16 | O=C1/C(=C/c2ccc(F)cc2)C=C(c2ccccc2)N1CCc1ccccc1 | 46.5%
17 | O=C(O)c1ccc2c(c1Cl)C(=O)c1ccccc1C2=O | 70.7%
18 | COc1cc(N=Nc2ccc(N)cc2)c(OC)cc1N=Nc1ccccc1.[Cl][Zn][Cl] | 93.2%
19 | O=[N+]([O-])c1ccc(OCCO)cc1 | 139%

Row | SMILES | growth
20 | CCN(CC)c1nc(SCC(=O)Nc2nc3ccc(C)cc3s2)nc(-c2ccccc2)c1C#N | 2.23% (active)
21 | Cc1cc(NCCCCNc2ccnc3cc(Cl)ccc23)nc(Nc2ccc(C(=O)N3CCCC3)cc2)n1 | -28.9% (active)
22 | COc1ccc(-c2nc3c(c(=O)n2C(C)=O)C(c2ccc(Cl)cc2)c2sc4c(Cl)cccc4c2O3)cc1 (configuration not stated) | -11.7% (active)
23 | COc1ccc2[nH]c(O)c(/C=c3/cc4c(c(-c5ccc(F)c(OC)c5)n3)=Nc3ccccc3-4)c2c1 | 2.4% (active)
24 | N#CC1=C(/N=C/c2ccccc2)Oc2c(ccc3ccccc23)C1c1ccccc1 (configuration not stated) | 19.2%
25 | CC(=O)C(C)Cc1cc2c(cc1C)C(C)(C)CCC2(C)C (configuration not stated) | 131%
26 | Cc1ccc(Nc2nc(N)nc(CSCC(=O)NN)n2)cc1 | 87%
27 | Cc1ccc(-c2c(-c3ccccc3)c(=O)oc3ccc(C)cc23)cc1 | 71.1%
28 | N#C/C(=C\c1ccc2c(c1)OCO2)n1nnc2cc(F)c(F)cc21 | 42.6%
29 | Cc1cccc(Cc2cnc(NC(=O)/C=C/c3ccco3)s2)c1 | 13.7%
30 | N=C(N)c1ccc(-c2ccc(-c3cncc4ccccc34)s2)s1 | -29.3% (active)
31 | COc1ccc2occ(C3=C(c4c[nH]c5ccccc45)C(=O)N(O)C3=O)c2c1 | 57.2%
32 | C=C(C)[C@@H]1CC[C@]2(C(=O)NC3CCCCC3)CC[C@]3(C)[C@H](CC[C@@H]4[C@@]5(C)CCCNC(C)(C)[C@@H]5CC[C@]43C)[C@@H]12 | -22.5% (active)
33 | O=C(/C=C/c1ccco1)c1ccc(Nc2nc(Nc3ccc(F)cc3)nc(Nc3ccc(Cl)cc3)n2)cc1 | 0.269% (active)
34 | COC(=O)[C@]12CC[C@@H](C)[C@H](C)[C@@H]1C1=CC[C@@H]3[C@@]4(C)C(C=O)=C[C@@](C)(COC(=O)c5ccco5)[C@@H]4C(=O)C[C@@]3(C)[C@]1(C)CC2 | 32.5%
35 | COc1cccc(-c2nn(-c3ccccc3)cc2-c2ccnc(NCCNC(=O)Nc3ccc(Cl)c(Cl)c3)c2)c1 | -26.4% (active)
36 | Cc1cc(N2CCCC2)nc(NCc2cc(Nc3ccnc4cc(Cl)ccc34)ccc2F)n1 | -28.1% (active)
37 | COc1cc(/C=C/C(=O)c2c(C)nc3ccccc3c2C)ccc1OCCCN1CCN(C(=O)c2ccco2)CC1 | 64.8%
